Results filed as inconclusive are left out. Active and inactive are the calls of the source. Unless noted, calls come from the whole dose curve; as a rule, active = well fitted curve in the direction sought with a large enough effect in the repeat runs; inconclusive = weak or mixed curves; inactive = no such curve, though single readings can be large; an effect the other way counts as inactive or inconclusive.
Tests used:
[1] = qHTS assay to identify small molecule antagonists of the glucocorticoid receptor (GR) signaling pathway - cell viability counter screen (AID 720693); settings: GR-bla HeLa viability, CellTiter-Glo luminescence, 18 h, with 5 nM dexamethasone present; series mostly up to 58.5 µM; note: nearly all actives have a fitted effect of over 55% in size
[2] = qHTS assay for identifying genotoxic compounds that show differential cytotoxicity against isogenic chicken DT40 cell lines with known DNA damage response pathways - Rev3 mutant cell line (AID 743014); settings: chicken DT40 Rev3-/- viability, CellTiter-Glo, 40 h; series mostly up to 68.4 µM; note: nearly all actives have a fitted effect of over 55% in size; note: potency is the fitted concentration of half-maximal effect
[3] = qHTS assay for identifying genotoxic compounds that show differential cytotoxicity against isogenic chicken DT40 cell lines with known DNA damage response pathways - Rad54/Ku70 mutant cell line (AID 743015); settings: DT40 Rad54/Ku70 mutant viability, CellTiter-Glo, 40 h; series mostly up to 66.8 µM; note: nearly all actives have a fitted effect of over 60% in size; note: potency is the fitted concentration of half-maximal effect
[4] = qHTS assay to identify small molecule antagonists of the androgen receptor (AR) signaling pathway - cell viability counter screen (AID 743033; note: nearly all actives have a fitted effect of over 45% in size); settings: AR-bla HEK293 viability, CellTiter-Glo luminescence, 16 h; series mostly up to 58.5 µM
[5] = qHTS assay to identify small molecule antagonists of the androgen receptor (AR) signaling pathway using the MDA cell line - cell viability counter screen (AID 743041; note: nearly all actives have a fitted effect of over 45% in size); settings: MDA-kb2 viability, CellTiter-Fluor, 16 h, cells co-treated with R1881 androgen agonist; series mostly up to 70.3 µM
Procedure, shortened: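 Same-well cytotoxicity was assessed by CellTiter-Fluor in MDA-kb2 AR-luc cells after 16 h of compound treatment under R1881 agonism.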

[6] = qHTS assay for identifying genotoxic compounds that show differential cytotoxicity against isogenic chicken DT40 cell lines with known DNA damage response pathways - wild type cell line (AID 743012); settings: DT40 wild type chicken cells viability, CellTiter-Glo, 40 h; series mostly up to 68.4 µM; note: nearly all actives have a fitted effect of over 60% in size; note: potency is the fitted concentration of half-maximal effect
Procedure, shortened: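 Cells (DT40 wild type, 300/well) are treated with DMSO-dissolved compounds after a ~0.5 h pre-incubation and kept 40 h at 37 C/5% CO2. Viability is then measured by CellTiter-Glo luminescence following 30 min at room temperature.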

[7] = molecular target: Androgen receptor (Homo sapiens) (UniProt P10275); assay: qHTS assay to identify small molecule agonists of the androgen receptor (AR) signaling pathway (AID 743036; active = well fitted activation curve with a large enough effect in the signal ratio in the repeat runs, with a control signal flat, not every such curve was filed as active; the % refers to the signal ratio); settings: HEK293 AR-UAS-bla GripTite, beta-lactamase FRET ratio, 16 h; series mostly up to 62.4 µM
Sequence of Androgen receptor (Homo sapiens) (P10275 whole entry, looked up): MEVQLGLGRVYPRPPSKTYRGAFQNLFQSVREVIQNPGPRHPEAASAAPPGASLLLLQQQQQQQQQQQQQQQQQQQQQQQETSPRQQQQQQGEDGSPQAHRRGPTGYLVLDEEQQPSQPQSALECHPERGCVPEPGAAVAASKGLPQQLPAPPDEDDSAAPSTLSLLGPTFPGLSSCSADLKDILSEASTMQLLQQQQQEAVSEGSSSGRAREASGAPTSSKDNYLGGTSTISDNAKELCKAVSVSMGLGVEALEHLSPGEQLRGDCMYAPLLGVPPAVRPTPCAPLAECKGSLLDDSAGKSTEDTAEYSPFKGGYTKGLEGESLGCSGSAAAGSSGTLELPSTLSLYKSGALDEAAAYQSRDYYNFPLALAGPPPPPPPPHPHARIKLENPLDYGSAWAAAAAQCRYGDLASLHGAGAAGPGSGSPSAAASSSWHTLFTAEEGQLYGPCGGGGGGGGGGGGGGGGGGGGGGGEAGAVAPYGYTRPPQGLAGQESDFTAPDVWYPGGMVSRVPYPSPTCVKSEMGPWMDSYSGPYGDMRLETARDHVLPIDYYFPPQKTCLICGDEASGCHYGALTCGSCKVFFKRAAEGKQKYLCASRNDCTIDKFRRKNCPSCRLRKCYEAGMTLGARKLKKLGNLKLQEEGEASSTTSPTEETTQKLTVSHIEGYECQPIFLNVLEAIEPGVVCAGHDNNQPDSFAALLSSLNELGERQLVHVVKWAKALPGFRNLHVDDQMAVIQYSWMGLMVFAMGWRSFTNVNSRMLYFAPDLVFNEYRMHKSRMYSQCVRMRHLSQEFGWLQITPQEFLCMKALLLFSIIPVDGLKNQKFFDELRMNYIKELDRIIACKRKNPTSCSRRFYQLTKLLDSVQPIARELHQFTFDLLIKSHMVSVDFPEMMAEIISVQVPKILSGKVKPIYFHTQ
Procedure, shortened: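 Following a 4 h settling period, AR-UAS-bla HEK293 cells were dosed with compounds for 16 h at 37C. A 2 h room-temperature incubation with LiveBLAzer B/G FRET substrate preceded the fluorescence measurement.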

[8] = molecular target: Androgen receptor (Homo sapiens) (UniProt P10275); assay: qHTS assay to identify small molecule agonists of the androgen receptor (AR) signaling pathway using the MDA cell line (AID 743040; note: nearly all actives have a fitted effect of over 20% in size; note: potency is the fitted concentration of half-maximal effect); settings: MDA-kb2 AR-luc cells, MMTV luciferase, 16 h; series mostly up to 70.3 µM
Procedure, shortened: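 Human breast carcinoma MDA-kb2 reporter cells (MMTV-luc, AR/GR elements) were treated for 16 h at 37C in 0% CO2 following a 5 h settling period. Signal was quantified by ONE-Glo luminescence.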

[9] = molecular target: Androgen receptor (Homo sapiens) (UniProt P10275); assay: qHTS assay to identify small molecule antagonists of the androgen receptor (AR) signaling pathway using the MDA cell line (AID 743042; note: nearly all actives have a fitted effect of over 55% in size); settings: MDA-kb2 AR-luc, MMTV luciferase, R1881 antagonist, 16 h; series mostly up to 70.3 µM
Procedure, shortened: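 MDA-kb2 breast carcinoma cells carrying MMTV-luciferase (AR/GR responsive) were co-treated with compounds and the agonist R1881 for 16 h at 37C. Inhibition read as ONE-Glo luminescence; CellTiter-Fluor fluorescence measured in parallel for cytotoxicity.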

[10] = molecular target: Androgen receptor (Homo sapiens) (UniProt P10275); assay: qHTS assay to identify small molecule antagonists of the androgen receptor (AR) signaling pathway (AID 743035; active = well fitted inhibition curve with a large enough effect in the signal ratio in the repeat runs, not every such curve was filed as active; the % refers to the signal ratio); settings: HEK293 AR-UAS-bla, R1881-stimulated, beta-lactamase FRET, 16 h; series mostly up to 58.5 µM
Procedure, shortened: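 Antagonism is scored as loss of R1881-driven beta-lactamase reporter expression in HEK293 cells carrying the reporter under a UAS element, after 16 h co-treatment at 37C and a 2 h room-temperature FRET substrate read.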

Measured: Potency

Cc1c(Cl)cccc1Cl
inactive: [1] | [2] | [3] | [4] | [5]

CC(C)NCC(O)c1ccc2ccccc2c1 (stereo not drawn)
active: [6] 15 µM
inactive: [1] | [4] | [5]

COc1ccc(CCO)cc1
not listed: [6] | [10]
inactive: all other assays above

OCC1(CO)COCOC1
inactive: [1] | [2] | [3] | [4] | [5]

CC1OCCC1=O (stereo not drawn)
inactive: [1] | [2] | [3] | [4] | [5]

CCCCOC(=O)[C@H](C)O
inactive: [1] | [2] | [3] | [4] | [5]

c1ccc2cnccc2c1
active: [2] 30.6 µM | [3] 54.5 µM
inactive: [1] | [4] | [5]

CCCC(CC)c1ccccc1 (stereo not drawn)
inactive: [1] | [2] | [3] | [4] | [5]

c1ccc(B(c2ccccc2)c2ccccc2)cc1
inactive: [1] | [2] | [3] | [4] | [5]

Cn1c(=O)c2[nH]c(Br)nc2n(C)c1=O
inactive: [1] | [2] | [3] | [4] | [5]

C=CCN1C[C@H](C(=O)N(CCCN(C)C)C(=O)NCC)C[C@@H]2c3cccc4[nH]cc(c34)C[C@H]21
inactive: [1] | [2] | [4]

C/C=C(\C)C(=O)OCCc1ccccc1
inactive: [1] | [2] | [3] | [4] | [5]

CSc1cnccn1
inactive: [1] | [2] | [3] | [4] | [5]

C=C(C)C1CC=C(C)C(=O)C1 (stereo not drawn)
inactive: [1] | [2] | [3] | [4] | [5]

CC(=O)OC1CCCCC1C(C)(C)C (stereo not drawn)
not listed: [6] | [7]
inactive: all other assays above

CCCC(=O)Nc1ccc(OCC(O)CNC(C)C)c(C(C)=O)c1 (stereo not drawn)
inactive: [1] | [2] | [3] | [4] | [5]

CC(C)COC(=O)c1ccccc1
inactive: [1] | [4] | [10] | [8] | [5] | [9]

O=C(NCN1CCOCC1)c1cnccn1
not listed: [1]
inactive: all other assays above

CN(C)C(C)(C)CO
inactive: [1] | [3] | [4] | [5]

CC(=O)O[C@@H]1CC2CCC1(C)C2(C)C (stereo partly drawn)
not listed: [1]
inactive: all other assays above

COc1cc2c(cc1OC)C(=O)C(CC1CCN(Cc3ccccc3)CC1)C2 (stereo not drawn)
inactive: [1] | [4] | [7] | [8] | [5] | [9]

CCC(C)C(C)=O (stereo not drawn)
inactive: [6] | [2] | [3] | [4] | [5]

CCCCCC/C=C/C(=O)OC
inactive: [1] | [4] | [5]

CC(=O)CC(=O)OC(C)(C)C
not listed: [1] | [7]
inactive: all other assays above

Fc1ccccc1
inactive: [6] | [2] | [3] | [4] | [5]

N[C@@H](CSCCCO)C(=O)O
active: [8] 33.5 µM
not listed: [1]
inactive: all other assays above

O=C(Cl)c1ccccc1[N+](=O)[O-]
not listed: [1]
inactive: all other assays above

C=C(C)[C@@H]1CC=C(C)CC1
inactive: [1] | [4] | [5]

Cc1ccc(C)c([N+](=O)[O-])c1
inactive: [6] | [2] | [3] | [4] | [5]

O=C(O)CONC(=O)c1ccccc1
inactive: [1] | [3] | [4] | [5]

Cc1ccccc1C(N)=O
inactive: [1] | [3] | [4] | [5]

CC1CC(=O)CC(C)(C)C1 (stereo not drawn)
inactive: [6] | [2] | [3] | [4] | [5]

CCCC(=O)OCCC(C)CCC=C(C)C (stereo not drawn)
inactive: [1] | [4] | [5]

OCC(O)CN1CCN(c2ccccc2)CC1 (stereo not drawn)
inactive: [1] | [3] | [4] | [5]

C[C@]12CCC(=O)C=C1CC[C@H]1[C@@H]3CC[C@](O)(C(=O)CO)[C@@]3(C)C[C@H](O)[C@@]12F
inactive: [1] | [4] | [5]
active: [3] 21.1 µM

O=C[O][Al]([O]C=O)[O]C=O
inactive: [1] | [4] | [5]

Cn1c(=O)c2c(ncn2CCO)n(C)c1=O
inactive: [1] | [3] | [4] | [5]

CCC[C@@H]1C[C@@H](C(=O)N[C@@H]([C@H]2O[C@H](SC)[C@H](O)[C@@H](O)[C@H]2O)[C@@H](C)O)N(C)C1
inactive: [6] | [2] | [3] | [4] | [5]

COC(=O)c1ccccc1C(=O)O
inactive: [1] | [3] | [4] | [5]

O=[N+]([O-])c1c(Cl)cc(Cl)cc1Cl
inactive: [1] | [3] | [4] | [5]

C=CCCCCCCCC
inactive: [1] | [3] | [4] | [5]

C=C(C)c1cccc(C(C)(C)N=C=O)c1
inactive: [1] | [4] | [5]

c1ccc(-c2nn[nH]n2)cc1
inactive: [1] | [3] | [4] | [5]

CCO
not listed: [1] | [7]
inactive: all other assays above

CCC(C)OC(C)CC (stereo not drawn)
not listed: [1]
inactive: all other assays above

CN1CCOC(c2ccccc2)c2ccccc2C1 (stereo not drawn)
inactive: [1] | [5]

CC/C(C)=N\O[Si](C)(O/N=C(\C)CC)O/N=C(\C)CC
inactive: [1] | [3] | [4] | [5]

CCCCCCCCCCOC(C)=O
inactive: [6] | [2] | [3] | [4] | [5]

O=C(Cn1ccnc1[N+](=O)[O-])NCc1ccccc1
inactive: [1] | [3] | [4] | [5]

O=C=NCC1CCCC(CN=C=O)C1 (stereo not drawn)
inactive: [6] | [2] | [3] | [4] | [5]

C#CCN[C@@H]1CCc2ccccc21
inactive: [7]

CC(=O)c1cc(C)oc1C
inactive: [7]

Source: PubChem BioAssay (Tox21)
